Source: PubChem BioAssay
The source made the active and inactive calls. Unless noted, no rule for the calls is given here.

Legend:
[1] = system: XIP peptide (Xip251-270) binding; assay: XIP fragment 251-270 binding compounds – biochemical, small-molecule microarray, fluorescence 635/667 nm, 0.1 µg/mL protein, primary screen (AID 1182); conditions: fluorescent protein binding, 635 nm, higher = more signal, called active from +8 up or from −8 down
XIP peptide (Xip251-270) = assay: compounds binding XIP fragment 251-270 – biochemical, small-molecule microarray, fluorescence 635/667 nm, 0.5 µg/mL protein, primary screen (AID 1183); conditions: fluorescence 635 nm, higher = more signal
[2] = blood-stage malaria parasite viability loss – strain 3D7, DAPI fluorescence, 100 nL, primary screen (AID 1184);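 also: parasites grown inside human red blood cells in medium with human serum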; conditions: P. falciparum 3D7 growth, 3 d, higher = more signal
[3] = molecular target: Homeobox protein Hox-A13 (Mus musculus) (UniProt Q62424); assay: disruptors of Hoxa13 oligonucleotide interaction – biochemical, fluorescence polarization, labeled oligonucleotide, primary screen (AID 1185); conditions: Hoxa13:DNA binding, 15 min, higher = more signal, called active from +8 up or from −8 down
[4] = blockers of DNA damage checkpoint Chk1 activation – imaging, HeLa, hydroxyurea, phospho-Chk1 antibody, percent positive cells, primary screen (AID 1186); conditions: hydroxyurea-induced phospho-Chk1 immunofluorescence imaging, higher = more signal
[5] = blockers of DNA damage checkpoint Chk1 activation – imaging, HeLa, hydroxyurea, phospho-Chk1 nuclear intensity, primary screen (AID 1187); conditions: hydroxyurea-induced phospho-Chk1 immunofluorescence imaging, higher = more signal

Homeobox protein Hox-A13 (Mus musculus), sequence (Q62424 whole entry, looked up): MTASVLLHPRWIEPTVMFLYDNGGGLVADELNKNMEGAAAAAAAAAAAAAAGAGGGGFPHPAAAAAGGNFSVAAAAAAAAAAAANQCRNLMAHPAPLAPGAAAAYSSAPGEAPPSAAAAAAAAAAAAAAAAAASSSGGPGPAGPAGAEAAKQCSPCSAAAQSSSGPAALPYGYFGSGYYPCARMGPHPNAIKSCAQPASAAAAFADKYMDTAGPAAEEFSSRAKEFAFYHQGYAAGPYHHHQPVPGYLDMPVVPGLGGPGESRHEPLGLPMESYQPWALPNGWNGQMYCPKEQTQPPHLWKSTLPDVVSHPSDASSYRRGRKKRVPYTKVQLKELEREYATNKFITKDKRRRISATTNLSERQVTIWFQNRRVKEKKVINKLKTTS

SMILES	composite z-score [1]	composite z-score (XIP peptide (Xip251-270))	z-score [2]	z-score [3]	z-score [4]	z-score [5]
C[N+](C)(C)CCCCNC(=O)[C@H]1C[C@H]2C(=O)N3CCC[C@H]3C(=O)N2[C@H]1c1ccc(O)cc1	1.36 (inactive)	0.806	-0.0706	-0.675 (inactive)	0.0919 (inactive)	-0.206 (inactive)
O=C(N1CCCCC1)[C@]1(CCS(=O)(=O)c2ccccc2)N=C(c2ccc(OCCCO)cc2)O[C@@H]1c1ccccc1	1.29 (inactive)	0.75	-2.79	-5.68 (inactive)	-0.599 (inactive)	-1 (inactive)
O=C1C2C=CC(C(O)c3ccccn3)N(Nc3ccccc3F)C2C(=O)N1c1ccccc1 (configuration not stated)	-0.035 (inactive)	0.796	-0.0664	-2.54 (inactive)	-0.0045 (inactive)	-0.176 (inactive)
[N-]=[N+]=NCc1ccccc1C[C@]1(C(=O)NCC(O)CO)COC(c2ccc(OCCCO)cc2)=N1 (some centres not stated)	0.54 (inactive)	0.376	-2.04	-4.94 (inactive)	-0.0874 (inactive)	-0.341 (inactive)
O=C1O[C@H](c2ccccc2)[C@H](c2ccccc2)N2[C@H]1[C@@H](C(=O)N1CCCCCCC1)[C@]1(C(=O)Nc3ccc(C#CC4=CCCCC4)cc31)[C@H]2c1ccc(O)cc1	8.07 (active)	1	-1.96	3.02 (inactive)	-0.323 (inactive)	-0.649 (inactive)
NC(=O)[C@]1(Cc2ccccc2)N=C(c2ccc(OCCCO)cc2)O[C@@H]1c1ccccc1	-0.0696 (inactive)	0.0178	-2.04	-5.25 (inactive)	-0.0614 (inactive)	-0.209 (inactive)
C=C(COC)/C(=C/C[C@H](OC(C)=O)c1ccccc1OCCO)c1cnc2ccccc2c1	0.384 (inactive)	0.0219	-2.82	-5.24 (inactive)	0.134 (inactive)	0.19 (inactive)
C=CCCN(CC#C[C@H]1Oc2ccccc2S(=O)(=O)N2CCC[C@@H]12)S(=O)(=O)c1ccc(C)cc1	-0.183 (inactive)	-0.0455	-1.53	-2.47 (inactive)	0.508 (inactive)	0.431 (inactive)
CCOC(=O)C=Cc1cccc(OC)c1O	0.0682 (inactive)	0.36	-1.24	-0.697 (inactive)	-1.68 (inactive)	-1.49 (inactive)
COc1ccccc1CN1C(=O)c2ccccc2[C@](Cc2ccccc2I)(C(=O)NCc2ccccc2)[C@@H]1c1ccc(CO)cc1	-0.501 (inactive)	0.801	-0.818	-2.8 (inactive)	0.234 (inactive)	0.365 (inactive)
CO[C@H]1O[C@H](CO)[C@@H](OC(=O)Nc2ccc(C(F)(F)F)cc2)[C@H](OC(=O)Nc2ccccc2)[C@@H]1OC(=O)Nc1ccccc1	0.384 (inactive)	0.62	-0.0799	-5.23 (inactive)	0.666 (inactive)	0.389 (inactive)
CN(C)CCCN1C(=O)[C@@]2(c3ccc([N+](=O)[O-])cc3)CC(=O)N(C3CCCCC3)[C@@H]2c2ccc(CO)cc21	-0.157 (inactive)	-0.0092	0.615	-0.595 (inactive)	-0.659 (inactive)	-0.648 (inactive)
CCCCCCCCCCC(O)C1C=CC2C(=O)N(c3ccccc3)C(=O)C2N1Nc1ccc([N+](=O)[O-])cc1 (configuration not stated)	0.812 (inactive)	0.801	-0.338	-2.71 (inactive)	0.346 (inactive)	-0.444 (inactive)
CCOC1=C2C(c3ccc(C)cc3)N(S(=O)(=O)c3ccc(C)cc3)CC2n2c(=O)n(-c3ccccc3)c(=O)n2C1 (configuration not stated)	0.346 (inactive)	0.846	-0.102	-0.865 (inactive)	-0.562 (inactive)	0.0267 (inactive)
CC(=O)n1cc(C(O)C2C=CC3C(=O)N(c4ccccc4)C(=O)C3N2Nc2ccc(C#N)cc2)c2ccccc21 (configuration not stated)	1.16 (inactive)	0.786	0.429	-3.54 (inactive)	-0.199 (inactive)	-0.217 (inactive)
O=C1OCC=C[C@H]2OC34C=CCN(c5ccc(Cl)cc5)C(=O)[C@H]3N(CCCO)C(=O)[C@@H]4[C@@H]12 (some centres not stated)	1.92 (inactive)	-0.501	-1.39	-2.31 (inactive)	-0.0921 (inactive)	-0.389 (inactive)

SMILES	composite z-score [1]	composite z-score (XIP peptide (Xip251-270))	z-score [2]	z-score [3]	z-score [4]	z-score [5]
O[C@@H](Cc1ccccc1)[C@@H](/C=C/c1ccccc1)NCc1ccccc1Br	-0.265 (inactive)	0.727	0.871	-0.419 (inactive)	-0.28 (inactive)	0.364 (inactive)
COc1ccc(C#Cc2ccc3c(c2)[C@]2(C(=O)N3)[C@H](C(=O)N3CCN(c4ncccn4)CC3)[C@H]3C(=O)O[C@H](c4ccccc4)[C@H](c4ccccc4)N3[C@@H]2c2ccc(O)cc2)cc1	-0.219 (inactive)	0.734	-1.08	-0.983 (inactive)	-0.247 (inactive)	-0.298 (inactive)
CCCC[C@H]1C[C@@H]1[C@@H]1N(P(=O)(c2ccccc2)c2ccccc2)[C@](CO)(c2ccccc2)CC12CC2	-0.131 (inactive)	0.518	0.791	-2.7 (inactive)	0.335 (inactive)	0.514 (inactive)
O=C1OCCC/C=C\[C@H]2OC34C=CCN(CCN5CCOCC5)C(=O)[C@H]3N(CCO)C(=O)[C@@H]4C12 (some centres not stated)	0.489 (inactive)	-0.979	-1.22	-5.83 (inactive)	-0.225 (inactive)	0.264 (inactive)
O=C1C2C=CC(C(O)c3ccc(B(O)O)cc3)N(Nc3ccc([N+](=O)[O-])cc3)C2C(=O)N1c1ccccc1 (configuration not stated)	0.432 (inactive)	0.208	1.18	-1.63 (inactive)	-0.169 (inactive)	-0.219 (inactive)
O=C1OCC=C[C@H]2OC34C=CCN(Cc5ccccc5)C(=O)[C@H]3N(CCCO)C(=O)[C@@H]4[C@@H]12 (some centres not stated)	1.09 (inactive)	0.212	-1.89	-4.31 (inactive)	-1.44 (inactive)	-0.938 (inactive)
CC(c1ccccc1)C(O)C1C=CC2C(=O)N(c3ccccc3)C(=O)C2N1Nc1ccccc1F (configuration not stated)	-0.093 (inactive)	0.583	-0.436	-1.51 (inactive)	-0.123 (inactive)	0.104 (inactive)
COC(=O)c1nc2oc1CC[C@@H](CO)NC(=O)N(C)Cc1cn(nn1)C[C@H](Cc1ccccc1)NC2=O	0.827 (inactive)	0.969	1.24	-1.31 (inactive)	-0.0288 (inactive)	-0.455 (inactive)
O=S(=O)(NCCCO)c1ccc(Br)cc1	-0.2 (inactive)	0.0425	0.327	0.533 (inactive)	-0.868 (inactive)	-0.953 (inactive)
CN(C)CCCC[C@@H]1NC(=O)[C@H]2C[C@@H](C(=O)NCCCCCNC(=O)CS)[C@@H](c3ccc(O)cc3)N2C1=O	-0.276 (inactive)	0.903	-0.282	-2.09 (inactive)	0.358 (inactive)	0.155 (inactive)
C[C@H]1C2[C@H](Cc3ccccc3)NC(=O)[C@]23C(=O)N[C@H](Cc2ccccc2)C(=O)N[C@H](Cc2ccccc2)C(=O)NC/C=C/CCC/C=C/C3[C@@H]2O[C@]12C (some centres not stated)	0.353 (inactive)	0.518	-1.71	-5.67 (inactive)	0.275 (inactive)	0.371 (inactive)
C=CCC(OC(C)=O)[C@@H]1[C@@H](N(Cc2cc3ccccc3o2)C(=O)c2ccc(C)cc2)c2cc(OCCCO)ccc2N1C(=O)c1ccc(-c2ccccc2)cc1 (some centres not stated)	-0.28 (inactive)	-0.294	-2.58	-0.468 (inactive)	-1.19 (inactive)	-1.05 (inactive)
CN1C(=O)C2C=CC(C(O)C=Cc3ccc([N+](=O)[O-])cc3)N(N3CCCCC3)C2C1=O (configuration not stated)	0.62 (inactive)	0.776	0.986	-4.74 (inactive)	0.579 (inactive)	-0.157 (inactive)
COCCOC(=O)N1C(=O)[C@@]2(c3cc(C#CC4=CCCCC4)ccc31)[C@H](C(=O)N1CCN(c3ncccn3)CC1)[C@H]1C(=O)O[C@H](c3ccccc3)[C@H](c3ccccc3)N1[C@@H]2c1ccc(OCCO)cc1	0.499 (inactive)	0.463	-2.08	1.96 (inactive)	0.0924 (inactive)	0.501 (inactive)
CCCNC(=O)[C@@]1(c2ccc([N+](=O)[O-])cc2)CC(=O)N(CC23CC4CC(CC(C4)C2)C3)[C@@H]1c1ccc(CO)cc1I	1.18 (inactive)	0.59	-1.55	-3.75 (inactive)	-0.28 (inactive)	-0.51 (inactive)
CO[C@H]1O[C@H](CO)[C@@H](OC(=O)Nc2ccccc2-c2ccccc2)[C@H](OC(=O)Nc2ccccc2-c2ccccc2)[C@H]1OC(=O)Nc1ccccc1-c1ccccc1	0.0163 (inactive)	0.861	-1.06	-2.05 (inactive)	-0.0075 (inactive)	0.618 (inactive)
